Many of the other results were omitted from the sample, so hits are more common in it than they were.
ST2 inh – IL1RL1 inhibition; Q01638; AlphaLISA ST2-Fc/biotin-IL-33 interaction, 1 h; inhibition, % for hits at 17 µM; hit rate 2.3% among 78,000; in the data active means inhibition above about 30%
Target sequence (Q01638 whole entry, looked up): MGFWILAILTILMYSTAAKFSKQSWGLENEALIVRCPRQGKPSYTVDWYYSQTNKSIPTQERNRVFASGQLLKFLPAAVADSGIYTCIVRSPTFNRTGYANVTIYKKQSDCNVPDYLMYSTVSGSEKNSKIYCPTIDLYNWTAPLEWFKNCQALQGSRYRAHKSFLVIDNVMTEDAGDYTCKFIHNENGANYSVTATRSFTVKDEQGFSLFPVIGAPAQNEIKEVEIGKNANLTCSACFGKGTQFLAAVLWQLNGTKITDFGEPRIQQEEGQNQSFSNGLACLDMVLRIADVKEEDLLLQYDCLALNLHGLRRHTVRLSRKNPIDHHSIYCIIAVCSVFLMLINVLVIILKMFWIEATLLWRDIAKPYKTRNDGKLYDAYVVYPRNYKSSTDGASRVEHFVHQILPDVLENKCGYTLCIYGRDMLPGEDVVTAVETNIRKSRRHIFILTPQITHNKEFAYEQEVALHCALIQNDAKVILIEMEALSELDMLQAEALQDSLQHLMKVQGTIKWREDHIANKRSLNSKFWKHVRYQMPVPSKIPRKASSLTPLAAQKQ
The depositor's hits bear a star; i = inactive; ! = not confirmed by another sample.

SMILES | ST2 inh
O=[N+]([O-])c1ccc(N2CCN(Cc3ccsc3)CC2)cc1 | i
O=C(NCc1ccc(Cl)cc1)C1CSC(c2cccs2)=N1 (stereo not given) | i
CC(C)(C)n1cnc2cc(NCc3ccncc3)ccc21 | i
O=c1cc2cc(O)[nH]c(=O)c2c(O)[nH]1 | 47.0%*
CCC1CCCCN1CCNS(=O)(=O)c1cccc2nonc12 (stereo not given) | i
Cc1ccc(NC2=CC(=NS(=O)(=O)c3ccc(F)cc3)c3ccccc3C2=O)cc1 | 69.0%*
CC(=NCCc1c[nH]c2ccccc12)c1c(O)n(C)c(=O)[nH]c1=O | i
CN(CCc1ccccc1)C1CCCN(C(=O)c2ccccc2Cl)C1 (stereo not given) | i
CC(=O)Nc1sc2c(c1C#N)CCC2 | i
CCSc1nnc(NS(=O)(=O)c2ccc(Br)cc2)s1 | i
COc1ccc(Nc2nc3c(C)cccn3c(=O)c2C=NCc2ccccc2)cc1 | 40.0%*
Cc1noc([C@@H]2C[C@H](NC(=O)c3ccco3)CN2C)n1 | i
Cc1ccccc1NCN1C(=O)C2C3C=CC(C3)C2C1=O (stereo not given) | i
Nc1c(Br)cc(O)c2c1C(=O)c1ccccc1C2=O | 68.0%*
COc1cc(-c2cc(C(=O)O)c3c(ccc4ccccc43)n2)c(Cl)cc1O | i
O=C(CN1C(=O)c2ccccc2C1=O)Nc1ccc(Br)cc1C(=O)O | i
COc1ccccc1C1C(C#N)=C(N)SC(N)=C1C#N | i
COc1ccc2c(c1)C1=NN(C(C)=O)C(c3cccc(F)c3)C1CC2 (stereo not given) | i
COc1ccc(-c2nccn2CCc2ccccn2)c(OC)c1 | i
CC(=O)N1CCC(N2C[C@H](O)C[C@H]2c2nc(-c3ccc(C(F)(F)F)cc3)no2)CC1 | i
COc1ccc(Nc2cc(C)nc(Nc3ccc(NC(=O)c4ccc(C(F)(F)F)cc4)cc3)n2)cc1 | i
CCC(C)n1c(=N)c(C(=O)NC2CCCCC2)cc2c(=O)n3ccccc3nc21 (stereo not given) | i
CN1[C@@H](CCC(=O)NCc2cccnc2)CNC(=O)[C@@H]2[C@H]1CCN2Cc1cn(C)c2ccccc12 | i
O=[N+]([O-])c1ccc(Cl)c(-c2ncnn2-c2ccc(Br)cc2)c1 | i
CCSc1nc2c(cc1C#N)CCCC2 | i
SMILES | ST2 inh
CCCCOc1ccc(OC(=O)c2ccc(Br)o2)cc1 | i
OCCCn1c(-c2ccc(F)cc2)csc1=Nc1ccc(Cl)cc1 | 46.0%*
CCN(CC)c1ccc(CNc2ccc3c(c2)ncn3CC)cc1 | 52.0%*!
Cc1cc(C)n(CC(=O)N2CCc3c(cnc(C)c3CNC(=O)/C=C/c3cccs3)C2)n1 | i
COc1ccc(CCNc2oc(COc3cccc(C)c3)nc2C#N)cc1 | 30.0%*
C=CCn1c(SCc2cc(C(C)=O)ccc2OC)nnc1-c1cccc(Br)c1 | i
Cc1cccc(N=C2NC(=O)c3cccc([N+](=O)[O-])c32)c1 | i
O=C1C(=Cc2ccc(-c3ccc(Cl)c([N+](=O)[O-])c3)o2)C(=O)c2ccccc21 | i
Cc1cc(Nc2ccccc2)nc(Nc2ccc(NC(=O)c3ccccc3Cl)cc2)n1 | i
Cc1nn(C(=O)c2ccco2)c(C)c1Sc1ccccc1 | i
Clc1ccccc1CN1CCc2c([nH]c3ccccc23)C1 | i
Nc1ccc(Oc2ccc(N)c(N)c2)cc1 | 44.0%*
O=C(O)Cc1c[nH]c2ccc(O)cc12 | 41.0%*!
Cc1ccc(C)c(S(=O)(=O)Nc2ccccc2Cl)c1 | i
COc1cc(/C(C#N)=C/c2ccccc2F)c([N+](=O)[O-])cc1OC | i
CCN1/C(=c2/sc3nc4ccccc4n3c2=O)C=Cc2cc(C)ccc21 | i
COc1ccc2cccc(O)c2n1 | i
CC1(C)CC(=O)C2=C(C1)Nc1ccccc1NC2c1ccc(OCc2ccccc2)cc1 (stereo not given) | i
CCN(CCN1CCCC1)Cc1nc[nH]c1C | i
COC(=O)C1C(=O)NC(SC)=C(C#N)C1c1ccc(C)cc1 (stereo not given) | i
COc1cc(/C=C2/C(=O)NN(c3ccc(Cl)cc3)C2=O)cc(OC)c1O | 30.0%*
O=C(Cn1c(=O)oc2ccccc21)Nc1ccc(Cl)cc1Cl | 46.0%*
O=C(CSc1nc2c([nH]c3ccccc32)c(=O)n1-c1cccc(Cl)c1)N1CCOCC1 | 35.0%*
CCCn1cc(C(=O)N[C@H]2COC[C@@H]2OCC)c(C)n1 | i
CC1CC(=O)Nc2cc([N+](=O)[O-])ccc2N1 (stereo not given) | i
SMILES | ST2 inh
CCC1CCCCN1CCCNC(=O)c1cn(C)c(=O)c2c1c1ccccc1n2C (stereo not given) | i
O=C(NCc1ccc(N2CCCC2=O)cc1)c1cn(CC2CCCO2)nn1 (stereo not given) | i
O=C(NCCSc1cn[nH]n1)c1ccc2c(c1)OCO2 | i
Nc1c(C(=O)Nc2ccccc2)sc2nc3c(cc12)CCCCC3 | i
Cc1ccccc1N=C1NC(=O)c2cccc([N+](=O)[O-])c21 | i
CCC(Sc1nc(C)cc(C)n1)C(=O)Nc1cc(C)on1 (stereo not given) | i
O=C(/C=C/c1ccc(-c2ccc([N+](=O)[O-])cc2Cl)o1)c1ccco1 | i
O=C1C(=Nc2cccc(F)c2)c2ccccc2N1CN1CCN(c2ccccc2)CC1 | i
CC1=NN(c2ccc(Cl)c(C(=O)O)c2)C(=O)/C1=C\c1ccc(OCc2ccccc2)cc1 | i
Cc1cc(Nc2ccccc2)nc(Nc2ccc(NC(=O)c3ccccc3)cc2)n1 | 32.0%*
COc1ccc(CN(C)C(=O)CC(=O)Nc2cc(C)cc(C)c2)c2cccnc12 | i
COc1ccc(CC(=O)N2CC[C@@H](CC(=O)O)[C@@H](CCN3CCN(c4cccc(C(F)(F)F)c4)CC3)C2)cc1 | i
CCOCCCNS(=O)(=O)c1cc(Br)cc2c1N(C(=O)CC)CC2 | i
N[C@@H](Cc1c[nH]c2ccccc12)C(=O)O | i
Cc1[nH]n(-c2ccccc2)c(=O)c1C=Nc1ccc([N+](=O)[O-])cc1Cl | i
CCCc1ccc(Oc2c(-c3ccc(O)cc3O)n[nH]c2C)cc1 | i
Oc1cccc2ccc(/C=C/c3cc4c(cc3Br)OCO4)nc12 | 32.0%*
Cn1c2ccc([N+](=O)[O-])cc2c2nnc(SCN3C(=O)c4ccccc4C3=O)nc21 | i
N#Cc1ccccc1Cn1cc(C=C2C(=O)NC(=O)NC2=O)c2ccccc21 | i
N#Cc1nc(COc2ccc(Br)cc2)oc1N1CCCC1 | 72.0%*
O=C1CSc2ccc(C(=O)N3CCC(Cc4ccccc4)CC3)cc2N1 | i
O=C(NCc1ccc2c(c1)OCO2)C1CCN(S(=O)(=O)c2cccc3cccnc23)CC1 | i
COc1ccc(C(Nc2ccccn2)c2ccc3ccc(C)nc3c2O)cc1C (stereo not given) | 31.0%*
Fc1ccc(CN2CC[C@H](c3nnc(-c4cccnc4)o3)C2)cc1F | i
COc1ccc(-n2nc3cc(C)c(NC(=O)COc4ccc(Cl)cc4)cc3n2)cc1 | i
CCn1c(C)csc1=NC(=O)c1ccccc1O | i

Assay outcomes as filed in PubChem.
